# Test results reported in PubChem BioAssay (NCATS).
# Results filed as inconclusive are left out. Active and inactive are the calls of the source. The call rests on the fitted dose curve; in most records, active means well fitted cell-killing curve with a large enough effect; inconclusive means small, poorly fitted or top-dose-only effect, or effect the other way; inactive means no such curve, though single readings can be large or run the other way.
# Assay: Quantitative High-Throughput drug screen in 47 multiple myeloma cell lines against the NCATS MIPE library collection: JIM1_ECACC cell viability assay (AID 1918964)
# Conditions: JIM1 myeloma viability, CellTiter-Glo ATP luminescence, 48 h; series mostly up to 45.8 µM
# Text: PI: Beverly A. Mock Ph.D.
# Laboratory of Cancer Biology and Genetics,
# Center for Cancer Research, National Cancer Institute,
# National Institute of Health, Bethesda, Maryland
# Drug resistance and disease progression are common in multiple myeloma (MM) patients, underscoring the need for new therapeutic combinations. […] We hypothesized that effective combinations would reduce MYC expression and enhance p16 activity. […] These preclinical data identify potentially useful drug combinations for evaluation in drug-resistant MM and reveal potential mechanisms of combined drug sensitivity.
# Described herein is the primary MIPE qHTS used to cherrypick compounds. Validated compounds were then further tested for potential synergistic activiy.
# [1] Peat TJ, Gaikwad SM, Dubois W, Gyabaah-Kessie N, Zhang S, Gorjifard S, Phyo Z, Andres M, Hughitt VK, Simpson RM, Miller MA, Girvin AT, Taylor A, Williams D, D'Antonio N, Zhang Y, Rajagopalan A, Flietner E, Wilson K, Zhang X, Shinn P, Klumpp-Thomas C, McKnight C, Itkin Z, Chen L, Kazandijian D, Zhang J, Michalowski AM, Simmons JK, Keats J, Thomas CJ, Mock BA. Drug combinations identified by high-throughput screening promote cell cycle transition and upregulate Smad pathways in myeloma. Cancer Lett. 2023 Aug 1;568:216284. doi: 10.1016/j.canlet.2023.216284. Epub 2023 Jun 24. PMID: 37356470; PMCID: PMC10408729.
# SEQUENCE No. (e.g., 1, 2, 3, etc.); […] (e.g., Cells, Incubation, Reagent, etc.); VALUE and DESCRIPTION.
# 1; Cells; 5 uL; white, solid bottom 1536-well Greiner assay plate.
# 2; Compounds; 23 nL; Kalypsis pin tool (Wako USA) equipped with a 1536-well pin head to transfer to the assay plates.
# 3; Incubation; 48 hours; 37C incubation.
# 4; Reagent;5uL; CellTiter Glo (Promega).
# 5; Detector; 425V; Luminescence; Viewlux PerkinElmer.
# NOTES (numbers refer to Sequence numbers above)
# 1. The cell-based screening methods employed in this study were like those previously published. Briefly, the corresponding myeloma cell lines were screened in 1,536-well plates with 500 cells, 5-uL per well for inhibition of cell viability (assessed by measuring ATP levels with CellTiterGlo).
# 2. NCATS MIPE 4.0 library of approved and investigational drugs were added using the Kalypsis pin tool. Wells treated with DMSO only for 100% viability and media only wells for 0% viability were used as controls.
# 3. The assay plates were covered and incubated for 48 hours in a 37C, 5% CO2 incubator with controlled humidity.
# 4. After 48 hours, CellTilter-GloTM luminescent substrate mix (Promega) reagent was added to the assay plate and plates we incubated for 5 min at room temperature.
# 5. Signal was measured as median relative luminescence units on a ViewLux (PerkinElmer) multiplate reader.
# [1] Heske CM, Davis MI, Baumgart JT, Wilson K, Gormally MV, Chen L, Zhang X, Ceribelli M, Duveau DY, Guha R, Ferrer M, Arnaldez FI, Ji J, Tran HL, Zhang Y, Mendoza A, Helman LJ, Thomas CJ. Matrix Screen Identifies Synergistic Combination of PARP Inhibitors and Nicotinamide Phosphoribosyltransferase (NAMPT) Inhibitors in Ewing Sarcoma. Clin Cancer Res. 2017 Dec 1;23(23):7301-7311. doi: 10.1158/1078-0432.CCR-17-1121. Epub 2017 Sep 12. PMID: 28899971; PMCID: PMC6636827.
# Potency means the concentration at half of the fitted maximal effect.
row,SMILES,Potency
1,C[C@@]12C(=O)OC(=O)[C@@]1(C)C1CCC2O1,0.662 µM (active)
2,CC(=CC(=O)Nc1ccccc1C(=O)O)c1ccc2ccccc2c1,0.59 µM (active)
3,Cc1cnn(C)c1C(=O)Nc1cc(Nc2ccc3c(C=Cc4ccccn4)n[nH]c3c2)ccc1F,10.5 µM (active)
4,CCOC(=O)[C@@H](N)Cc1ccc(-c2cc(O[C@H](c3ccc(Cl)cc3-n3ccc(C)n3)C(F)(F)F)nc(N)n2)cc1,6.62 µM (active)
5,O=C(c1ccc(F)cc1)N1CCC[C@H](c2nc(-c3ccc(F)cc3)no2)C1,inactive
6,N=c1ccn2c(n1)O[C@H]1[C@@H](O)[C@@H](CO)O[C@H]12,inactive
7,CCc1cnn2c(NCc3ccc[n+]([O-])c3)cc(N3CCCC[C@@H]3CCO)nc12,0.0148 µM (active)
8,C[C@@H](Oc1ccc2[nH]nc(C=Cc3cnn(CCO)c3)c2c1)c1c(Cl)cncc1Cl,inactive
9,CC(=O)NCC(=O)N1[C@H]2CC[C@H]1c1cc(Nc3ncc(C(F)(F)F)c(NC4CCC4)n3)ccc12,0.332 µM (active)
10,C[C@](Cc1c[nH]c2ccccc12)(NC(=O)OC1C2CC3CC(C2)CC1C3)C(=O)NC[C@H](NC(=O)CCC(=O)O)c1ccccc1 (stereo not given in full),inactive
11,Cc1cc(Nc2ncc3c(n2)N(C)C(=O)N(c2cc(NC(=O)c4cccc(C(F)(F)F)c4)ccc2C)C3)n(C)n1,0.118 µM (active)
12,CCNC(=O)Nc1ccc(-c2nc3c(c(N4CCOC[C@H]4C)n2)CCN(C2COC2)C3)cc1,0.132 µM (active)
13,COc1cc2c(cc1OC)[C@@H]1C(=O)c3ccc4c(c3O[C@@H]1CO2)C=CC(C)(C)O4,1.18 µM (active)
14,COc1ccc(C(C)=O)c(O)c1,inactive
15,O=c1[nH]c(=O)n([C@H]2C[C@@H](O)[C@@H](CO)O2)cc1C=CBr,inactive
16,CO[C@@H]1[C@@H](O)[C@H](O)[C@@H](n2c3c(Cl)cccc3c3c4c(c5c6cccc(Cl)c6[nH]c5c32)C(=O)NC4=O)O[C@@H]1CO,0.526 µM (active)
17,C[C@H]1COc2c(N3CCN(C)CC3)c(F)cc3c(=O)c(C(=O)O)cn1c23,inactive
18,COc1cccc2c1C(=O)c1c(O)c3c(c(O)c1C2=O)C[C@@](O)(C(C)=O)C[C@H]3O[C@H]1C[C@H](N)[C@H](O)[C@H](C)O1,0.0743 µM (active)
19,CN[C@H]1[C@@H](O)[C@@H]2O[C@@H]3O[C@H](C)CC(=O)[C@]3(O)O[C@@H]2[C@@H](NC)[C@H]1O,0.662 µM (active)
20,Cc1cnc(NC(=O)Nc2cc(Br)c(C)cc2OC[C@@H]2CNCCO2)cn1,1.05 µM (active)

row,SMILES,Potency
1,COc1ccc(Nc2nccc(NCCO)n2)cc1,inactive
2,COc1cc(O)c2c(c1)C1OC1C[C@H](O)[C@H](O)C(=O)C=CC[C@H](C)OC2=O (stereo not given in full),2.96 µM (active)
3,CC[C@@]1([C@@H]2O[C@@H]([C@H]3O[C@@](O)(CO)[C@H](C)C[C@H]3C)C[C@H]2C)CC[C@H]([C@]2(C)CC[C@]3(C[C@H](O)[C@@H](C)[C@@H]([C@@H](C)[C@@H](OC)[C@H](C)C(=O)O)O3)O2)O1,0.0645 µM (active)
4,CCN(CC)CCCCNc1ncc2c(n1)N(C)C(=O)N(c1c(Cl)c(OC)cc(OC)c1Cl)C2,inactive
5,CCOC(=O)[C@H](CCc1ccccc1)N[C@@H](C)C(=O)N1[C@@H](C(=O)O)C[C@H]2CCC[C@@H]21,5.26 µM (active)
6,CC(=O)O[C@@]12CO[C@H]1C[C@H](O)[C@@]1(C)C(=O)[C@H](O)C3=C(C)[C@@H](OC(=O)C(O)[C@@H](NC(=O)OC(C)(C)C)c4ccccc4)C[C@@](O)([C@@H](OC(=O)c4ccccc4)[C@@H]21)C3(C)C (stereo not given in full),inactive
7,CNC(=O)c1ccc(Nc2cc(Nc3ccccc3S(=O)(=O)C(C)C)c3cc[nH]c3n2)nc1,3.32 µM (active)
8,CN(C)CCN1C(=O)c2cccc3cc(N)cc(c23)C1=O,18.7 µM (active)
9,COC(=O)[C@@H]1CC2=CC(=O)CC[C@]2(C)[C@@]23O[C@@H]2C[C@@]2(C)[C@H](CC[C@@]24CCC(=O)O4)[C@@H]13,inactive
10,COc1cc(C=CC(=O)CC(=O)C=Cc2ccc(O)c(OC)c2)ccc1O,3.4 µM (active)
11,O=C1NCCc2[nH]c(-c3ccncc3)cc21,0.662 µM (active)
12,COc1cc(OC)cc(-c2ccc3ncc4ccc(=O)n(-c5ccc(N6CCNCC6)c(C(F)(F)F)c5)c4c3c2)c1,3.72 µM (active)
13,CC(=O)OC[C@@H]1O[C@@H](n2ccc(=O)[nH]c2=O)[C@H](OC(C)=O)[C@H]1OC(C)=O,inactive
14,Nc1ncn([C@@H]2O[C@H](CO)[C@@H](O)[C@@H]2O)c(=O)n1,1.48 µM (active)
15,N#Cc1ccc(COC[C@H]2O[C@@H](n3c(NCc4ccc(Cl)c(Cl)c4)nc4c(N)ncnc43)[C@@H](O)[C@@H]2O)cc1,3.72 µM (active)
16,C=CCNc1c(O)cc2c(O)c1C[C@@H](C)C[C@H](OC)[C@@H](O)[C@@H](C)C=C(C)[C@H](OC(N)=O)[C@@H](OC)C=CC=C(C)C(=O)N2,0.209 µM (active)
17,C=CC(=O)N1CCc2ccc(-n3c(=O)ccc4cnc5ccc(-c6cnn(C)c6)cc5c43)cc21,1.87 µM (active)
18,CCC(C(=O)O)C1CCC(C)C(C(C)C(O)C(C)C(=O)C(CC)C2OC3(C=CC(O)[C@@]4(CC[C@](C)(C5CC[C@@](O)(CC)C(C)O5)O4)O3)C(C)CC2C)O1 (stereo not given in full),0.332 µM (active)
19,C=C1C(=CC=C2CCC[C@]3(C)[C@@H]([C@H](C)CCCC(C)(C)O)CC[C@@H]23)C[C@@H](O)C[C@@H]1O,5.26 µM (active)
20,C=C(C)[C@@H]1CC[C@]2(C)CC[C@]3(C)[C@H](CC[C@@H]4[C@@]5(C)CC[C@H](O)C(C)(C)[C@H]5CC[C@]43C)[C@@H]12,inactive
